Screening results deposited in PubChem BioAssay by National Center for Advancing Translational Sciences (NCATS).
In the library only some 9.3% were active in any assay of this set; here they are far more common.
FLuc counter: firefly luciferase modulation, counter-screen for miR-21 project. P08659. purified FLuc, Km substrates, luminescence inhibition. hit rate 6.9% among 360,000. Potency, µM (top dose mostly 57.5 µM), without a hit: top-dose activity change, negative = inhibition, hits mostly inhibitors;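 also: plate controls were vehicle for no effect and reference inhibitor for full effect; nearly all actives have a fitted effect of over 55% in size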
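Purified P. pyralis luciferase (10nM final) with 10uM D-luciferin and 10uM ATP (Km levels) in 50mM Tris acetate pH 7.5, 10mM Mg acetate, 0.01% Tween-20, 0.05% BSA; qHTS 6-point titration, ~60 µM downward; luminescence read.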
NPC1 promoter act: NPC1 promoter activation; Huh7 NPC1 promoter luciferase reporter, 24 h; Potency, µM (highest dose often 9.22 µM), without a hit: at the top dose activation, hits mostly activators; hit rate 2.4% among 320,000; AID 485313; also: % of control where 0% means no effect; nearly all actives have a fitted effect of over 60% in size
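Luminescence read-out of NPC1 promoter-driven luciferase in stably transfected Huh7 cells; compounds delivered in DMSO and left 24 h at 37C, 5% CO2, qHTS titration format.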
ELG1 repair inh: blocks ELG1-dependent DNA repair in HEK293T cells. HEK293T ELG1-luciferase reporter, luminescence, 16 h; DNA damage induced by 5-fluorouridine. Potency, µM (doses to about 46.1 µM), inactives show at the highest dose activity change, negative = inhibition, hits mostly inhibitors. hit rate 2.3% among 330,000; also: % is scaled to controls: 0 for no effect and ±100 for the full control effect; nearly all actives have a fitted effect of over 55% in size
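DMSO vehicle served as the neutral condition. Each well held 2,000 cells given 5-fluorouridine plus compound; after 16 hr at 37 °C/5% CO2, ONE-Glo was added and luciferase measured 30 min later.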
SMN2 splice up: SMN2 splice variant enhancement. AID 1458. HEK293 SMN2-luciferase splicing reporter, luminescence, 30-36 h. Potency, µM (titrated, usually from 46.1 µM), inactives show at the highest dose activity change, positive = activation, usual class: activators. hit rate 2.8% among 210,000; also: % of control where 0% means no effect; nearly all actives have a fitted effect of over 55% in size
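HEK293 cells carry an SMN2 […]–luciferase reporter in which exon 7 inclusion puts luciferase in frame. Cells were plated 10-12 h before compound addition, then incubated 30-36 h at 37C. ONE-Glo luminescence was read; sodium butyrate at 4.5 mM final served as control.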
Rab9 prom act: activates the Rab9 promoter. Huh7 Rab9 promoter-luciferase reporter, luminescence, 24 h. Potency, µM (titrated, usually from 9.22 µM), without a hit: at the highest dose activation, negative = inhibition, usual class: activators. hit rate 2.8% among 320,000; also: % of control where 0% means no effect; nearly all actives have a fitted effect of over 60% in size
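Stable Rab9-luc Huh7, 1500 cells/well, 2 h settle; cmpd in DMSO, 24 h, 37 °C/5% CO2; luciferase reagent 10 min RT; luminescence.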
ELG1 genotoxic: genotoxicity induction in ELG1-luciferase HEK293T cells; HEK293T ELG1-luciferase reporter, luminescence, 16 h; Potency, µM (doses to about 46 µM), inactives show at the highest dose activity change, positive = activation, most hits filed as activators; hit rate 1.3% among 330,000; also: % of control where 0% means no effect; nearly all actives have a fitted effect of over 60% in size
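Genotoxicity was scored as increased ELG1-luciferase reporter signal, measured by ONE-Glo luminescence (30 min, room temperature). Compound or vehicle exposure of the HEK293T reporter cells lasted 16 hr at 37°C.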
ELG1 FLuc counter: luciferase inhibition in cell-free luciferin readout for ELG1 hits; AID 624247; Potency, µM (series often up to 46.1 µM), inactives show at the highest dose activity change, negative = inhibition, most hits filed as inhibitors; cell-free firefly luciferase luminescence counter-screen, ViewLux; shares compounds with ELG1 repair inh; hit rate 3% among 350; also: % is scaled to controls: 0 for no effect and ±100 for the full control effect
ELG1 Luc conf: human ELG1 repair inhibition, luciferase-tagged ELG1 confirmation | shares compounds with ELG1 repair inh | HEK293T ELG1-luciferase levels, luminescence; cells co-treated with 5-fluorouridine | Potency, µM (doses to about 46.1 µM), inactives show at the top dose activity change, negative = inhibition, hits mostly inhibitors | hit rate 68% among 670 | AID 624248; also: % is scaled to controls: 0 for no effect and ±100 for the full control effect; nearly all actives have a fitted effect of over 55% in size
Target sequence (Q96QE3 whole entry, looked up): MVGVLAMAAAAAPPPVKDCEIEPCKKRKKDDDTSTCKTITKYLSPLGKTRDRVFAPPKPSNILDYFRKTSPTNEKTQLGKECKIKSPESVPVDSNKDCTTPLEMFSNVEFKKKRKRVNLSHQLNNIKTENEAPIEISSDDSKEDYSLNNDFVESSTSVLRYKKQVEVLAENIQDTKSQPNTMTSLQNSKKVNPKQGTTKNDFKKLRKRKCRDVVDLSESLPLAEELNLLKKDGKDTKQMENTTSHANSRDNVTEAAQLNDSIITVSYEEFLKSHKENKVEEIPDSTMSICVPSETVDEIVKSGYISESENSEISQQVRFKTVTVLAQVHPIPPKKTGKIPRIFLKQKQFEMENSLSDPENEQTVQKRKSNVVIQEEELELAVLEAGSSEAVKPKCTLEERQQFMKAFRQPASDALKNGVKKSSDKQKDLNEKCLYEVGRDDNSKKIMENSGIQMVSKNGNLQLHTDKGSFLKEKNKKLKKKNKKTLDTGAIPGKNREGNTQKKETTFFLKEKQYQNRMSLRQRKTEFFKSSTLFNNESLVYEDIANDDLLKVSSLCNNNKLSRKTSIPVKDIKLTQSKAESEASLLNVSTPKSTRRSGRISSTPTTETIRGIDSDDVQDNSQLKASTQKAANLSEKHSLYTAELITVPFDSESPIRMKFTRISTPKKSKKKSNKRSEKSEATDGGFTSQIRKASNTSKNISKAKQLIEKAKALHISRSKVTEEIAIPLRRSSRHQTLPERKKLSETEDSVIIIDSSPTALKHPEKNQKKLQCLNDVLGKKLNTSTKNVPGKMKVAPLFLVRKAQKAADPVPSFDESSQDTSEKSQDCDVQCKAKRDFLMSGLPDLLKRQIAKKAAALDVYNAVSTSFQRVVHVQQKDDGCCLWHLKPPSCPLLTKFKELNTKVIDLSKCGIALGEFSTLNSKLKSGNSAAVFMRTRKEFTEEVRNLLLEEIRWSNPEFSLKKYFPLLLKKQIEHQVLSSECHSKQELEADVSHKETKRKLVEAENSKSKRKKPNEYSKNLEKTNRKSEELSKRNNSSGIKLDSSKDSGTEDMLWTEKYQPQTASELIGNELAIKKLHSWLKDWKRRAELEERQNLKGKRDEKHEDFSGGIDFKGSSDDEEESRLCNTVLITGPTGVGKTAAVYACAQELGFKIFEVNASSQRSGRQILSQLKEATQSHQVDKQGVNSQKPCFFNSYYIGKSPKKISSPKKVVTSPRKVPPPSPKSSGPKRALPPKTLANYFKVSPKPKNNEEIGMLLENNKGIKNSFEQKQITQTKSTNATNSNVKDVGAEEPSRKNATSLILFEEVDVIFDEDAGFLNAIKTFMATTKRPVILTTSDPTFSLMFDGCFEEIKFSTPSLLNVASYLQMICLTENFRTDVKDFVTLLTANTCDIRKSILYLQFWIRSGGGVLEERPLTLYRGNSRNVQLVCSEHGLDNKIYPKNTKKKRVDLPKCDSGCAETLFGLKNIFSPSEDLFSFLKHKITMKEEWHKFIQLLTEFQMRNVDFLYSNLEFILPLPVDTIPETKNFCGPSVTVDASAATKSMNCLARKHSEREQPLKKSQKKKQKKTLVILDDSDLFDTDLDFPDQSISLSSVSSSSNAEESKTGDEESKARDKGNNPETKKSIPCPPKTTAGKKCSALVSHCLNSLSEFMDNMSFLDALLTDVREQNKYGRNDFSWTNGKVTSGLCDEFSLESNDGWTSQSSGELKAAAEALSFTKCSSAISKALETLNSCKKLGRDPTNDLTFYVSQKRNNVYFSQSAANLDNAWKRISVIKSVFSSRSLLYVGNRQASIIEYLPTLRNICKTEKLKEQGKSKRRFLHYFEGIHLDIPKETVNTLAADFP
ELG1 MMS Luc: inhibits ELG1-dependent repair under MMS stimulation in HEK293T cells. shares compounds with ELG1 repair inh. HEK293T luciferase-tagged ELG1 level, MMS stimulated. Potency, µM (series often up to 46.1 µM), for inactives: at the highest dose activity change, negative = inhibition, hits mostly inhibitors. hit rate 53% among 670; also: % is scaled to controls: 0 for no effect and ±100 for the full control effect; nearly all actives have a fitted effect of over 60% in size
ELG1 5-FU: confirmation of ELG1 repair inhibitors: viability with 5FU; Potency, µM (highest dose often 46.1 µM), without a hit: at the top dose activity change, negative = viability loss, actives largely listed as cytotoxic; cell viability with 5-FU, ELG1-dependent repair; 670 tested, under 10 active; shares compounds with ELG1 repair inh;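 also: ELG1-luc HEK293T cells cotreated with 5-fluorouridine at 10 µM final; viability measured 16 h after compound addition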
ELG1 MMS viab: confirmation of ELG1 repair inhibitors: viability with MMS; shares compounds with ELG1 repair inh; Cell viability with MMS, ELG1-dependent DNA repair; Potency, µM (series often up to 46.1 µM), for the others: top-dose activity change, negative = viability loss, actives largely listed as cytotoxic; hit rate 33% among 670;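 also: ELG1-luc HEK293T cells co-treated with 10 µM MMS; viability read 16 h after compound addition; % is scaled to controls: 0 for no effect and ±100 for the full control effect; nearly all actives have a fitted effect of over 60% in size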
ELG1 unstim viab: counter-screen for ELG1 repair inhibitors: unstimulated cell viability | shares compounds with ELG1 repair inh | cell viability counter-screen, unstimulated, luminescence | Potency, µM (series often up to 45.9 µM), without a hit: at the top dose activity change, negative = loss of viability, most hits filed as cytotoxic | hit rate 8% among 900;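 also: compound exposure lasted 16 hours before reading; % is scaled to controls: 0 for no effect and ±100 for the full control effect; nearly all actives have a fitted effect of over 55% in size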
FLuc biochem: inhibits purified firefly luciferase, counter-screen for ELG1 hits; shares compounds with ELG1 repair inh; purified firefly luciferase, luminescence counter-screen; Potency, µM (highest dose often 57.5 µM), inactives show at the top dose activity, negative = inhibition, actives largely listed as inhibitors; hit rate 10% among 350; also: % is scaled to controls: 0 for no effect and ±100 for the full control effect
An asterisk follows results filed as active; u = inconclusive; x = no result shown; [ ] = dose if it differs, or a comment. Calls follow the shape of the dose curve; as a rule, active = well fitted curve in the direction sought with a large enough effect; inconclusive = small, poorly fitted or top-dose-only effect, or another doubt; inactive = no such curve, though single readings can be large; an effect the other way counts as inactive or inconclusive. Potency is read from the fitted curve at half-maximal effect.

SMILES | FLuc counter | NPC1 promoter act | ELG1 repair inh | SMN2 splice up | Rab9 prom act | ELG1 genotoxic | others
Cn1c(=O)c2c(nc(Oc3ccc4ccccc4c3)n2C)n(C)c1=O | 1% | 10% | 4.1µM* | -28% | 1% | -31% | ELG1 Luc conf=8.9µM*;ELG1 MMS Luc=13µM*;ELG1 5-FU=u;ELG1 MMS viab=u;ELG1 unstim viab=-4%
COC(=O)c1ccc(C(=S)N2CCOCC2)cc1 | 9% | 3% | 10% | 1% | 3% | 0%
CC(C)(C)c1ccc(C(=O)Nc2ccc(NC(=O)c3ccc(Cl)c(Cl)c3)cc2)cc1 | 1% | x | x | -8% | x | x
C(=C\c1nc2ccccc2s1)/c1ccc2c(c1)OCO2 | x | x | x | x | x | x | ELG1 FLuc counter=20µM*;ELG1 unstim viab=-17%;FLuc biochem=0.18µM*
Nc1ncnc2c1c(I)cn2C1OC(CO)C(O)C1O (stereo unspecified) | x | x | x | -90% | x | x | ELG1 FLuc counter=u;ELG1 Luc conf=0.4µM*;ELG1 MMS Luc=1µM*;ELG1 5-FU=18%;ELG1 MMS viab=u;ELG1 unstim viab=-8%;FLuc biochem=5%
Cc1cc(NC(=O)c2cnn3c(C(F)(F)F)cc(-c4ccccc4)nc23)no1 | 3% | -4% | 7.3µM* | -21% | -1% | 3% | ELG1 FLuc counter=98%;ELG1 Luc conf=5µM*;ELG1 MMS Luc=u;ELG1 5-FU=10%;ELG1 MMS viab=u;ELG1 unstim viab=u;FLuc biochem=-4%
CCn1nc(C(=O)Nc2nc(-c3ccccn3)cs2)c2ccccc2c1=O | 0% | -9% | 4.1µM* | x | -10% | -3% | ELG1 Luc conf=4.4µM*;ELG1 MMS Luc=7.9µM*;ELG1 5-FU=-3%;ELG1 MMS viab=13µM*;ELG1 unstim viab=u
Cc1ccc(-c2cc(C(F)F)n3ncc(C(=O)Nc4c(C)nn(Cc5c(Cl)cccc5Cl)c4C)c3n2)cc1 | 3% | -10% | 4.6µM* | -4% | -4% | 4% | ELG1 FLuc counter=-4%;ELG1 Luc conf=4µM*;ELG1 MMS Luc=6%;ELG1 5-FU=u;ELG1 MMS viab=2%;ELG1 unstim viab=-5%;FLuc biochem=-5%
COc1cc(C(=O)NC(=S)Nc2ccccc2N2CCCC2)cc(OC)c1OC | -1% | 0% | 2.6µM* | x | 2% | -1% | ELG1 Luc conf=4µM*;ELG1 MMS Luc=-19%;ELG1 5-FU=u;ELG1 MMS viab=10%;ELG1 unstim viab=u
CN(C)c1ccnc2sc(C(N)=O)c(N)c12 | -6% | 17% | 0.82µM* | 1% | 13% | -25% | ELG1 FLuc counter=u;ELG1 Luc conf=1.3µM*;ELG1 MMS Luc=4.5µM*;ELG1 5-FU=6%;ELG1 MMS viab=1%;ELG1 unstim viab=-5%;FLuc biochem=0%
COc1ccc(NC(=S)Nc2ccc(C)c(S(=O)(=O)N3CCCCC3)c2)cc1 | 2% | -9% | -14% | -13%[1.84 µM] | -1% | 2%
COc1ccc(/C(N)=N/OC(=O)CCc2ccccc2)cc1OC | -14% | 1% | u | 3% | -1% | 5%
O=C(Nc1cnn(Cc2ccc(F)cc2)c1)c1cnn2c(C(F)F)cc(-c3ccccc3)nc12 | -5% | -9% | 2.3µM* | x | -5% | -7% | ELG1 FLuc counter=u;ELG1 Luc conf=5µM*;ELG1 MMS Luc=13µM*;ELG1 5-FU=u;ELG1 MMS viab=u;ELG1 unstim viab=u;FLuc biochem=-11%
NC(=O)c1ccsc1NC(=O)COC(=O)Cc1cccc2ccccc12 | u | -5% | 1.6µM* | -40% | -10% | -3% | ELG1 Luc conf=u;ELG1 MMS Luc=0.63µM*;ELG1 5-FU=0%;ELG1 MMS viab=1.3µM*;ELG1 unstim viab=u
COc1ccc(C2C(=O)N(C3CCC(C)CC3)CC(=O)N2CCc2ccccc2)cc1OC (stereo unspecified) | 0% | x | x | x | x | x
COCCCNC(=O)c1c(NC(=O)c2cc(=O)c3ccccc3o2)sc2c1CCCC2 | 3% | x | x | x | x | x
Cc1ccc(CSc2nnc(-c3cccs3)n2C)cc1 | -14% | 10% | u | 4% | 10% | 7%
COc1ccccc1N/C=C/c1onc(C)c1[N+](=O)[O-] | 0.3µM* | 1µM* | u | 1.1µM* | 0.4µM* | u
O=C(Nc1ccc(N2CCOCC2)cc1)c1cccc(S(=O)(=O)N2CCCCCC2)c1 | -8% | -9% | 3.3µM* | -45% | -14% | -2% | ELG1 Luc conf=u;ELG1 MMS Luc=7.9µM*;ELG1 5-FU=-1%;ELG1 MMS viab=7.9µM*;ELG1 unstim viab=u
Cc1cc(C(=O)COc2ccccc2C(N)=O)c(C)n1CC1CCCO1 (stereo unspecified) | u | -26% | u | -93% | -9% | -6% | ELG1 Luc conf=u;ELG1 MMS Luc=1µM*;ELG1 5-FU=-2%;ELG1 MMS viab=1.3µM*;ELG1 unstim viab=u
Cc1c(OCc2ccc([N+](=O)[O-])cc2)ccc2c3c(c(=O)oc12)CCC3 | u | 1.1µM* | u | 5.6µM* | 1µM* | u | ELG1 unstim viab=1%
CC1(C)Cc2c(C#N)c(SCc3ccccc3)nc(N3CCOCC3)c2CO1 | 5% | -1% | 2.3µM* | -20% | -8% | -9% | ELG1 Luc conf=2.2µM*;ELG1 MMS Luc=-9%;ELG1 5-FU=u;ELG1 MMS viab=11%;ELG1 unstim viab=-9%
O=C1c2cccc(OCc3ccc(F)cc3)c2CCN1Cc1ccccc1 | -4% | -10% | u | -52% | -16% | -1% | ELG1 Luc conf=u;ELG1 MMS Luc=4.4µM*;ELG1 5-FU=-10%;ELG1 MMS viab=6.3µM*;ELG1 unstim viab=u
Cc1ccc2c(c1)sc1nc(=O)n(-c3ccc(Cl)c(Cl)c3)c(=O)n12 | 3% | 2% | u | -8% | 13% | -1% | ELG1 FLuc counter=7%;ELG1 unstim viab=-2%;FLuc biochem=-3%
CC(=O)OCC(=O)[C@@]12OC(C)(C)O[C@@H]1C[C@H]1[C@H]3C[C@H](F)C4=CC(=O)C=C[C@@]4(C)[C@]3(F)[C@H](O)C[C@@]12C | x | x | x | -3%[20.6 µM] | x | x
SMILES | FLuc counter | NPC1 promoter act | ELG1 repair inh | SMN2 splice up | Rab9 prom act | ELG1 genotoxic | others
CCOC(=O)C1=NNC2(c3ccc(Cl)cc3)C(=O)N(c3ccc(C)cc3)C(=O)C12 (stereo unspecified) | 3% | -1% | 15% | -1% | -6% | 2%
COc1ccc2cc(C[C@@H]3CC[C@@H](CO)O3)ccc2c1 | x | x | u | x | x | u | ELG1 unstim viab=-2%
CC(=O)c1cccc(NC(=O)COc2cc3oc(=O)c(CC(C)O)c(C)c3cc2Cl)c1 (stereo unspecified) | 4% | 3% | 4.1µM* | -25% | 1% | -4% | ELG1 Luc conf=6.3µM*;ELG1 MMS Luc=22µM*;ELG1 5-FU=u;ELG1 MMS viab=0%;ELG1 unstim viab=u
CC(=O)Cc1nsc(Nc2cccc(C)c2)n1 | -11% | 19% | u | 9% | 18% | 15%
COc1ccc(C2=Nc3ccccc3OC2)cc1 | 0.85µM* | 1.6µM* | u | u | 1.6µM* | 0.52µM*
Cc1ccc(C(=O)Nc2cccc3[nH]c(C(F)(F)F)nc23)cc1 | u | -11% | u | x | -16% | -8% | ELG1 Luc conf=16µM*;ELG1 MMS Luc=7.9µM*;ELG1 5-FU=-11%;ELG1 MMS viab=8.9µM*;ELG1 unstim viab=u
Cc1ccc(C(=O)NCCCNC(=O)c2ccc(Cl)cc2)cn1 | 0% | 0% | -14% | x | -5% | 3%
